Source: paper PMC5869772, “Quantitative profiling of BATF family proteins/JUNB/IRF hetero-trimers using Spec-seq”

Assays:
Assay in all cases: Spec-seq (EMSA and sequencing of bound and unbound bands); 100 nM BATFx-JUNB, 1 uM dsDNA library, 50 mM K acetate, 20 mM Tris-acetate, 10 mM Mg acetate, 100 ug/ml BSA, pH 7.9, 10% glycerol, 30 min on ice; native 9% PAGE at 4 C; low values mean tight binding
Conditions in all cases: protein: recombinant;recombinant; tags: N-terminal mCherry-TEV, cleaved off;C-terminal 6His; copies: 1;1; dsDNA, one strand shown
BATF;JUNB = target: T1, BATF;JUNB (human;human, UniProt Q16520;P17275 1-125;148-347, |)
T1 sequence 1: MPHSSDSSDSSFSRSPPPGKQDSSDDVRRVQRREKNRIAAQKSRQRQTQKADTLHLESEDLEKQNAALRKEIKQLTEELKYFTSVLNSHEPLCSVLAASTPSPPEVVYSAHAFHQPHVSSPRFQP
T1 sequence 2: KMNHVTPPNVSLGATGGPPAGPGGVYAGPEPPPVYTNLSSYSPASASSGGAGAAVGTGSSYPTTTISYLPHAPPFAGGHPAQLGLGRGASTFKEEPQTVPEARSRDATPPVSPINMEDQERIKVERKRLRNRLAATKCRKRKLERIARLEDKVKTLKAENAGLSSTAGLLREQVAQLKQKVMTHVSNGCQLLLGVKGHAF
Method in brief: (§1)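 The protein, at 100 nM, was incubated with 1 μM double-stranded degenerate DNA library for 30 min on ice in NEB Cutsmart buffer with 10% glycerol, then resolved by native 9% PAGE at 4 °C. Excised bound and unbound bands were PCR-barcoded and Illumina-sequenced, and each sequence's relative binding energy in kT is −ln of its bound/unbound read-count ratio.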

BATF2 (bZIP);JUNB = target: T2, BATF2 (bZIP);JUNB (human;human, UniProt Q8N1L9;P17275 1-142;148-347, |)
T2 sequence 1: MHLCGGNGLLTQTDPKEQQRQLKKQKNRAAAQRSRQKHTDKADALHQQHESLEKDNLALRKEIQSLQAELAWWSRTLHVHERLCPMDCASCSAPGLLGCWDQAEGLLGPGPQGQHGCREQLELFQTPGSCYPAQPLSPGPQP
T2 sequence 2: T1 sequence 2
Method in brief: as §1

BATF3;JUNB = target: T3, BATF3;JUNB (human;human, UniProt Q9NR55;P17275 1-127;148-347, |)
T3 sequence 1: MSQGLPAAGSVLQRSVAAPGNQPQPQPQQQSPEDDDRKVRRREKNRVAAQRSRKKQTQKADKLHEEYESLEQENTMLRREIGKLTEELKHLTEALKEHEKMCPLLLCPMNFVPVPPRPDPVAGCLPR
T3 sequence 2: T1 sequence 2
Method in brief: as §1

**Q.** What does the source list for “GATAGTCTCATTTTCACCCCGTGAAATGACTCATTTGTTCCATTACAGTATCTGT”?
**A.** binding signal (BATF;JUNB): -0.896 kT; binding signal (BATF2 (bZIP);JUNB): -0.796 kT; binding signal (BATF3;JUNB): -1.24 kT

**Q.** “GATAGTCTCATTTTCACCCCGTGAAATGACACATTTGTTCCATTACAGTATCTGT” was tested. Which binding signal (BATF;JUNB) did it give?
**A.** The binding signal was -0.137 kT.

**Q.** And the binding signal (BATF2 (bZIP);JUNB)?
**A.** The binding signal was 0.424 kT.

**Q.** And the binding signal (BATF3;JUNB)?
**A.** Its binding signal is 0.0792 kT.

**Q.** With “GATAGTCTCATTTTCACCCCGTGAAATGACGTAATTGTTCCATTACAGTATCTGT” as the sequence, how does the binding signal (BATF;JUNB) read?
**A.** The binding signal was -0.759 kT.

**Q.** And the binding signal (BATF2 (bZIP);JUNB)?
**A.** The binding signal was -0.891 kT.

**Q.** What about the binding signal (BATF3;JUNB) of the same sequence?
**A.** The binding signal was -1.44 kT.

**Q.** For “GATAGTCTCATTTTCACCCCGTGAAATGAGTCGGTTGTTCCATTACAGTATCTGT”, which binding signal (BATF;JUNB) is on record?
**A.** Its binding signal is 0.0858 kT.

**Q.** And the binding signal (BATF2 (bZIP);JUNB)?
**A.** The binding signal was 1.07 kT.

**Q.** And the binding signal (BATF3;JUNB)?
**A.** The binding signal was 0.619 kT.

**Q.** “GATAGTCTCATTTTCACCCCGTGAAATGACTGAATTGTTCCATTACAGTATCTGT” was tested. Which binding signal (BATF;JUNB) did it give?
**A.** Its binding signal is -0.087 kT.

**Q.** What about the binding signal (BATF2 (bZIP);JUNB) of the same sequence?
**A.** Its binding signal is 0.382 kT.

**Q.** And the binding signal (BATF3;JUNB)?
**A.** Its binding signal is 0.179 kT.

**Q.** Which results are given for “GATAGTCTCATTTTCACCCCGTGAAATGACTCAGTTGTTCCATTACAGTATCTGT”?
**A.** binding signal (BATF;JUNB): -0.786 kT; binding signal (BATF2 (bZIP);JUNB): -0.202 kT; binding signal (BATF3;JUNB): -0.697 kT
